Laboratory results taken from PubChem BioAssay (NCATS).
“And” between values parts separate entries of the source, which are not always exact repeats. Equal values may be shown once. Inconclusive results are not listed. A structure can be active in one record and inactive in another. Values without a mark were called inactive. The source made the active and inactive calls. Calls follow the shape of the dose curve; as a rule, active = well fitted inhibition curve with a large enough effect; inconclusive = small, poorly fitted or top-dose-only effect; inactive = flat fitted curve, though single readings scatter. Where a SMILES comes first, the peptide text is derived from it. Non-standard residues stand in square brackets, D forms with d. Residues, ends and D or L forms follow the SMILES beside them. Bridges are numbered along the chain shown (N, C = ends). [ ]: non-standard residue; d: D form. The star is where a group is joined. Dab(CH2SO3H) = N[C@@H](CCNCS(=O)(=O)O)C(=O)O; X3 = CC[C@@H](C)CCCCC(=O)*; Orn = NCCC[C@H](N)C(=O)O; Dab = NCC[C@H](N)C(=O)O

Experiments:
[1] = test system: TAB113; assay: qHTS profiling for inhibitors of Plasmodium falciparum proliferation (AID 504749); details: P. falciparum in erythrocytes, SYBR Green DNA, 72 h; series mostly up to 28.7 µM
In short: (§1)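 Readout was DNA-dye fluorescence from lysed cultures, ex 485/em 535 nm. Parasitized red cells had grown 72 h with compound; data scaled between 0.29 uM artemisinin and DMSO wells and corrected using vehicle-only plates.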

[2] = test system: KB-3-1; assay: Cytotoxic Profiling of Annotated Libraries Using Quantitative High-Throughput Screening (AID 1296008); details: Five cell lines viability, CellTiter-Glo ATP luminescence, 48-72 h; max response: hits give low values; as to max response: % is scaled to controls: 0 for no effect and ±100 for the full control effect
In short: (§2)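 Cells exposed to compounds for 48 or 72 hr at 37 degrees Celsius. Viability read as ATP-coupled luminescence with CellTiter-Glo after 10 min at room temperature.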

[3] = test system: HEK293; assay: as above; details: Five cell lines viability, CellTiter-Glo ATP luminescence, 48-72 h; max response: hits give low values
In short: as §2

[4] = test system: HaCat; assay: as above; details: Five cell lines viability, CellTiter-Glo ATP luminescence, 48-72 h; max response: hits give low values
In short: as §2

[5] = test system: NIH3T3; assay: as above; details: Five cell lines viability, CellTiter-Glo ATP luminescence, 48-72 h; max response: hits give low values
In short: as §2

[6] = test system: TAB165; assay: qHTS profiling for inhibitors of Plasmodium falciparum proliferation (AID 504749); details: P. falciparum in erythrocytes, SYBR Green DNA, 72 h; series mostly up to 28.7 µM
In short: as §1

[7] = test system: HEK293T; assay: qHTS assay to identify novel small-molecules to repurpose for Merkel cell carcinoma treatment (AID 1296009); details: MCC and control cell lines, CellTiter-Glo viability, 72 h; series mostly up to 44.8 µM
In short: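 Cells were incubated with compound for 72 hr at 37 degree celsius before CellTiter-Glo addition. Luminescence was normalized with no-cell wells as full cytotoxicity and DMSO as baseline.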

[8] = test system: CRL-7250; assay: Cytotoxic Profiling of Annotated Libraries Using Quantitative High-Throughput Screening (AID 1296008); details: Five cell lines viability, CellTiter-Glo ATP luminescence, 48-72 h; max response: hits give low values; as to max response: % is scaled to controls: 0 for no effect and ±100 for the full control effect
In short: as §2

[9] = test system: W2; assay: qHTS profiling for inhibitors of Plasmodium falciparum proliferation (AID 504749); details: P. falciparum in erythrocytes, SYBR Green DNA, 72 h; series mostly up to 28.7 µM
In short: as §1
Also: nearly all actives have a fitted effect of over 60% in size.
Potency is read from the fitted curve at half-maximal effect.

**Q.** Which results are given for `O=C(O)c1cc(=O)c2c3nc4ccccc4oc-3cc(=O)c2[nH]1`?
**A.** Potency [1]: inactive; max response [2]: -4.67%

**Q.** With `CCCCC(CC)COC(=O)CC(C(=O)OCC(CC)CCCC)S(=O)(=O)O` (centres undefined) as the molecule, how does the max response [2] read?
**A.** The max response was -3.48% and -14.8%.

**Q.** With `Cc1cc(CC(C)CC(C)(C)C)n(O)c(=O)c1` (centres undefined) (tested in a mixture with another compound) as the molecule, how does the max response [2] read?
**A.** Its max response is 29.3%.

**Q.** Which max response [2] does the source give for `CO[C@H]1C=CO[C@@]2(C)Oc3c(C)c(O)c4c(O)c(c5c(nc6cc(C)ccn65)c4c3C2=O)NC(=O)/C(C)=C\C=C[C@H](C)[C@H](O)[C@@H](C)[C@@H](O)[C@@H](C)[C@H](OC(C)=O)[C@@H]1C` here?
**A.** The max response was 5.41%.

**Q.** With `CC(=O)OCC(=O)[C@@]12OC3(CCCC3)O[C@@H]1C[C@H]1[C@@H]3CCC4=CC(=O)C=C[C@]4(C)[C@@]3(F)[C@@H](O)C[C@@]12C` as the molecule, how does the max response [2] read?
**A.** The max response was -4.92%.

**Q.** For `CCCC(=O)Nc1ncnc2c1ncn2[C@@H]1O[C@@H]2COP(=O)(O)O[C@H]2[C@H]1OC(=O)CCC`, which max response [2] is on record?
**A.** The max response was -5.3%.

**Q.** Which max response [2] does the source give for `CCOC(=O)O[C@]1(C(=O)COC(=O)CC)CC[C@H]2[C@@H]3CCC4=CC(=O)C=C[C@]4(C)[C@H]3[C@@H](O)C[C@@]21C` here?
**A.** Its max response is 0.126%.

**Q.** `CN1CCC(CN2c3ccccc3Sc3ccccc32)C1` (centres undefined) was tested. Which max response [2] did it give?
**A.** Its max response is -8.09%.

**Q.** What does the source list for `COc1cc2c(Nc3ccc(Cl)c(Cl)c3F)ncnc2cc1OCC1C[C@@H]2CN(C)C[C@@H]2C1` (some centres undefined)?
**A.** Potency [3]: 16.4 µM (active) and 13.2 µM (active); Potency [4]: 231 nM (active) and 11.7 nM (active); Potency [2]: 18.4 µM (active); Potency [5]: 1.3 µM (active) and 8.31 µM (active)

**Q.** `CCCCC(=O)OCC(=O)[C@]1(O)Cc2c(O)c3c(c(O)c2[C@@H](O[C@H]2C[C@H](NC(=O)C(F)(F)F)[C@H](O)[C@H](C)O2)C1)C(=O)c1c(OC)cccc1C3=O` was tested. Which Potency [2] did it give?
**A.** Its Potency is 8.2 µM (active).

**Q.** With `COc1cc2c(cc1O)CCN[C@]21CS[C@@H]2c3c(OC(C)=O)c(C)c4c(c3[C@H](COC1=O)N1[C@@H]2[C@H]2c3c(cc(C)c(OC)c3O)C[C@@H]([C@@H]1O)N2C)OCO4` as the molecule, how does the Potency [2] read?
**A.** Its Potency is 5.2 nM (active) and 28.2 nM (active).

**Q.** Which max response [2] does the source give for `COc1ccc(C[C@@H](C)NC[C@H](O)c2ccc(O)c(NC=O)c2)cc1` here?
**A.** The max response was 2.59%.

**Q.** For `CC(Oc1ccccc1)C(=O)N[C@@H]1C(=O)N2[C@@H]1SC(C)(C)[C@@H]2C(=O)O` (some centres undefined), which max response [2] is on record?
**A.** Its max response is -0.849%.

**Q.** Which Potency [2] does the source give for `CC(C)C[C@@H]1NC(=O)[C@H](CCCN)NC(=O)[C@H](C(C)C)NC(=O)[C@@H]2CCCN2C(=O)[C@@H](Cc2ccccc2)NC(=O)[C@H](CC(C)C)NC(=O)[C@H](CCCN)NC(=O)[C@H](C(C)C)NC(=O)[C@@H]2CCCN2C(=O)[C@@H](Cc2ccccc2)NC1=O` (cyclo(V[Orn]L[dF]PV[Orn]L[dF]P)) here?
**A.** The Potency was 0.82 µM (active).

**Q.** `NCc1ccccc1CC(=O)N[C@@H]1C(=O)N2C(C(=O)O)=C(CSc3nnnn3CC(=O)O)CS[C@H]12` was tested. Which max response [2] did it give?
**A.** The max response was -8.7%.

**Q.** For `CCCC(=O)O[C@]1(C(=O)COC(C)=O)CC[C@H]2[C@@H]3C[C@H](F)C4=CC(=O)C=C[C@]4(C)[C@@]3(F)[C@@H](O)C[C@@]21C`, which max response [2] is on record?
**A.** Its max response is 20.2%.

**Q.** How did the Potency [1] turn out when `CC1(C)C(C=C(Cl)Cl)C1C(=O)OCc1cccc(Oc2ccccc2)c1` (centres undefined) was run?
**A.** The Potency was “inactive”.

**Q.** And the Potency [6]?
**A.** Its Potency is “inactive”.

**Q.** What about the max response [2] of the same molecule?
**A.** The max response was -12.6%.

**Q.** With `N[C@H](C(=O)O)[C@@H]1CC(Cl)=NO1` as the molecule, how does the Potency [2] read?
**A.** The Potency was 20.6 µM (active).

**Q.** Which max response [3] does the source give for `N#Cc1ccc2[nH]c(O)c(-c3ccc(CN4CCOCC4)cn3)c2c1` here?
**A.** Its max response is -0.745%.

**Q.** And the outcome [3]?
**A.** Its outcome is “inactive”.

**Q.** What about the max response [4] of the same molecule?
**A.** Its max response is -0.0847%.

**Q.** And the max response [5]?
**A.** The max response was -16.6%.

**Q.** What about the outcome [5] of the same molecule?
**A.** The outcome was “inactive”.

**Q.** And the Potency [7]?
**A.** The Potency was “inactive”.

**Q.** Which Potency [8] does the source give for `COc1ccc(C[C@H](N)C(=O)N[C@H]2[C@@H](O)[C@H](n3cnc4c(N(C)C)ncnc43)O[C@@H]2CO)cc1` here?
**A.** The Potency was 920 nM (active).

**Q.** What about the Potency [4] of the same molecule?
**A.** Its Potency is 1.3 µM (active).

**Q.** And the Potency [2]?
**A.** The Potency was 5.17 µM (active) and 517 nM (active).

**Q.** And the Potency [5]?
**A.** Its Potency is 2.31 µM (active).

**Q.** What about the Potency [7] of the same molecule?
**A.** Its Potency is 1160 nM (active).

**Q.** With `CCC(=O)OCC(=O)[C@@]1(OC(=O)CC)[C@H](C)C[C@H]2[C@H]3[C@H]([C@@H](O)C[C@@]21C)[C@@]1(C)C=CC(=O)C=C1C[C@H]3Cl` as the molecule, how does the max response [2] read?
**A.** The max response was 31.3%.

**Q.** With `CO[C@@H]1[C@@H](O[C@@H]2O[C@H](C)[C@@H](O[C@H]3C[C@@](C)(O)[C@@H](OC(=O)CC(C)C)[C@H](C)O3)[C@H](N(C)C)[C@H]2O)[C@@H](CC=O)C[C@@H](C)C(=O)/C=C/C2OC2C[C@@H](C)OC(=O)C[C@H]1OC(C)=O` (some centres undefined) as the molecule, how does the max response [2] read?
**A.** Its max response is 20.2%.

**Q.** How did the max response [2] turn out when `C[C@H](CCC(=O)O)[C@H]1CC[C@H]2[C@@H]3[C@H](O)C[C@@H]4C[C@H](O)CC[C@]4(C)[C@H]3CC[C@]12C` was run?
**A.** Its max response is 0.682%.

**Q.** With `CC(=O)O[C@]1(C(C)=O)CC[C@H]2[C@@H]3CCC4=CC(=O)CC[C@]4(C)[C@@]3(F)[C@@H](O)C[C@@]21C` as the molecule, how does the max response [2] read?
**A.** The max response was 28.7%.

**Q.** How did the max response [2] turn out when `CC[C@@H](C)CCCCC(=O)N[C@@H](CCNCS(=O)(=O)O)C(=O)N[C@H](C(=O)N[C@@H](CCNCS(=O)(=O)O)C(=O)N[C@H]1CCNC(=O)[C@H]([C@@H](C)O)NC(=O)[C@H](CCNCS(=O)(=O)O)NC(=O)[C@H](CCNCS(=O)(=O)O)NC(=O)[C@H](CC(C)C)NC(=O)[C@@H](CC(C)C)NC(=O)[C@H](CCNCS(=O)(=O)O)NC1=O)[C@@H](C)O` (X3-[Dab(CH2SO3H)]T[Dab(CH2SO3H)][Dab][Dab(CH2SO3H)][dL]L[Dab(CH2SO3H)][Dab(CH2SO3H)]T; lactam 4-C) was run?
**A.** The max response was 9.65%.

**Q.** With `CC1(C)O[C@@H]2C[C@H]3[C@@H]4CCC5=CC(=O)C=C[C@]5(C)[C@H]4[C@@H](O)C[C@]3(C)[C@]2(C(=O)CO)O1` as the molecule, how does the max response [2] read?
**A.** Its max response is -0.986%.

**Q.** Which max response [2] does the source give for `CC[C@@H](C(=O)[C@@H](C)[C@@H](O)[C@H](C)CCc1ccc(C)c(O)c1C(=O)O)[C@H]1O[C@](CC)([C@H]2CC[C@](O)(CC)[C@H](C)O2)C[C@@H]1C` here?
**A.** The max response was 10.1%.

**Q.** With `O=C(O)C1CCCN1` (centres undefined) as the molecule, how does the max response [2] read?
**A.** Its max response is 3.27%.

**Q.** `CC(=O)OCC(=O)[C@@]1(O)CC[C@H]2[C@@H]3C[C@H](C)C4=CC(=O)C=C[C@]4(C)[C@H]3[C@@H](O)C[C@@]21C` was tested. Which max response [2] did it give?
**A.** The max response was 15.9%.

**Q.** With `COC(=O)[C@H]1[C@H]2C[C@@H]3c4[nH]c5ccccc5c4CCN3C[C@H]2C[C@@H](OC(=O)c2cc(OC)c(OC)c(OC)c2)[C@@H]1OC` as the molecule, how does the Potency [1] read?
**A.** The Potency was 282 nM (active).

**Q.** What about the Potency [6] of the same molecule?
**A.** The Potency was 178 nM (active).

**Q.** What about the Potency [9] of the same molecule?
**A.** The Potency was 151 nM (active).

**Q.** What about the Potency [2] of the same molecule?
**A.** Its Potency is 7.31 µM (active).

**Q.** What about the max response [2] of the same molecule?
**A.** The max response was -19.2%.
